# Measured values as given in PubChem BioAssay.
# Several values for one entry are separate records, joined by “and”; a condition that tells them apart may be missing. Equal entries are not always repeated. Activity calls are given as the source filed them.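 The calls were made as follows, unless noted: active = normalized viability below 100% at a tested concentration; inactive = the rest.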
# Key:
# [1] = hESC survival regulators, cell-based (AID 493140; call rule not given here;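 also: cells exposed to compounds for four days before counting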); details: human embryonic stem cell survival screen; stronger effect = higher value
# [2] = test system: Hepatitis C virus NS3 helicase; assay: HCV NS3 helicase inhibitors, primary screen, biochemical, fluorescence polarization, NIH Clinical Collection (AID 743270; call rule not given here); details: NS3 helicase binding to Cy5-dT15 DNA, stronger effect = higher value, concentration not given here
# [3] = target: Single-stranded DNA-binding protein (Escherichia coli (strain K12)) (UniProt P0AGE0); assay: E. coli SSB displacement from DNA, counter-screen for HCV NS3 helicase inhibitor project, biochemical, fluorescence polarization, NIH Clinical Collection (AID 743271; in the data active = inhibition above about 28%); details: stronger effect = higher value, concentration not given here
# [4] = fluorescence interference in NS3h assay format, artefact control for HCV NS3 helicase inhibitor project, biochemical, NIH Clinical Collection (AID 743272; call rule not given here;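 also: HCV NS3 helicase with a Cy5 labelled single stranded DNA probe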); details: fluorescence interference counterscreen, stronger effect = lower value
# [5] = differential killing of epithelial or mesenchymal cells, primary screen, imaging, PC-3E GFP, TEM4-18 mCherry, co-culture (AID 1345086;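 active = compounds killing one labelled cell type while sparing the other, by normalised counts and ratio limits, not self-fluorescent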;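 as to all read-outs here: cells exposed to compound for 72 h before imaging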;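 as to red/green cell ratio (normalised): normalised mesenchymal count divided by normalised epithelial count so high means epithelial killing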); details: imaging cell counts, at 1 µM; for red/green cell ratio (normalised): actives lie on both sides, counts scaled to control wells, 1 = unselective
# [6] = survival rescue of mitochondrial mutant cells in low glucose, primary screen, MELAS cybrids, Rieske KO mouse fibroblasts, CellTiter-Glo (AID 1508586;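 active = mean z-score across replicates of 1.96 or higher in either the MELAS or the Rieske mutant cell line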;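 also: z relative to plate mean and SD of compound and empty wells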)
# [7] = target: NAD(+) hydrolase SARM1 (Homo sapiens) (UniProt Q6SZW1); assay: SARM1 TIR NADase inhibitors, cell lysate, NAD-Glo luminescence (AID 1508614;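 active = compound whose remaining NAD level is above about 45 nM, limit read from the data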;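 also: higher remaining NAD means stronger inhibition of SARM1 NADase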); details: SAM-TIR HEK293T lysate NADase, at 1 µM, stronger effect = higher value
# [8] = target: Mitogen-activated protein kinase 7 (Homo sapiens) (UniProt Q13164); assay: ERK5 transactivation activators in reporter cells, primary screen, cell-based, HTS (AID 1508626;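 active = luciferase signal above three times the same-plate solvent-only control wells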;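 also: luciferase driven by Gal4-ERK5 fusion binding five Gal4 sites before minimal TATA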); details: HeLa Gal4-ERK5 transactivation, 18 h, at 5 µM, stronger effect = higher value
# [9] = test system: F380Y; assay: modulators of BK channel variants, profiling panel, selectivity assay, cell-based, U2OS BacMam, thallium flux, beta subunits (AID 1259406;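 active = thallium flux through the channel raised or lowered by more than 3 SD from vehicle-only wells, actives on both sides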;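 also: initial slope of Thallos dye fluorescence rise after thallium is added; log ratio against the mean of 0.3% DMSO vehicle wells on the same plate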); details: at 30 µM
# [10] = test system: F380Y/beta2Delta; assay: as above; details: at 30 µM
# [11] = target: Calcium-activated potassium channel subunit alpha-1 (Homo sapiens) + Leucine-rich repeat-containing protein 26 (Homo sapiens) (UniProt Q12791+Q2I0M4); assay: as above; details: F380Y/Slo1WT/gamma1, at 30 µM
# [12] = test system: R275C; assay: as above; details: at 30 µM
# [13] = test system: R275C/beta1; assay: as above; details: at 30 µM
# [14] = test system: R275C/beta2Delta; assay: as above; details: at 30 µM
# [15] = target: 6-phosphogluconate dehydrogenase, decarboxylating (Homo sapiens) (UniProt P52209); assay: 6PGD enzyme inhibitors, primary screen, biochemical, human, recombinant enzyme, NADPH absorbance (AID 1159550;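 active = at least 20% inhibition of 6-phosphogluconate dehydrogenase activity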); details: recombinant 6PGD, NADPH absorbance 341 nm; at 10 µM; stronger effect = higher value
# [16] = sensitizers of A549 cells to miR-34 induction, primary screen, imaging, A549 dox-inducible miR-34, nuclei and caspase counts (AID 1347080;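 active = compounds whose cell count with miR-34 switched on is under 0.7 times the count with it off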); details: A549 miR-34 inducible, Hoechst nuclei count, 48 h
# [17] = viability rescue of complex I mutant cybrids, primary screen, cell-based, galactose medium, ATP luminescence (AID 1645843;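 active = z-score of at least 1.8 in each of two replicates, scored against plate mean and spread of sample wells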;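 also: positive z means more ATP and so rescue of galactose-driven cybrid death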); details: complex I mutant cybrid cells, 72 h, stronger effect = higher value
# [18] = ovarian cancer cell viability with rucaparib, profiling panel, oncology-focused library, rucaparib conditional (AID 1508598); details: patient-derived ovarian cancer cells, CellTiter-Glo viability, 144 h, stronger effect = lower value
# [19] = measured here: epithelial PC-3E GFP cell survival
# [20] = measured here: mesenchymal TEM4-18 mCherry cell survival
# [21] = MELAS cybrid survival, CellTiter-Glo 48 h, stronger effect = higher value
# [22] = Rieske KO mouse fibroblast survival, CellTiter-Glo 72 h
# [23] = stronger effect = lower value, cell number ratio, induced over uninduced
# [24] = measured here: relative caspase fold change +Dox/-Dox
# [25] = measured here: total cells with miR-34 induction, stronger effect = lower value
# [26] = measured here: total cells without miR-34 induction
# Sequence of NAD(+) hydrolase SARM1 (Homo sapiens) (Q6SZW1 whole entry, looked up, the tested form may be a part): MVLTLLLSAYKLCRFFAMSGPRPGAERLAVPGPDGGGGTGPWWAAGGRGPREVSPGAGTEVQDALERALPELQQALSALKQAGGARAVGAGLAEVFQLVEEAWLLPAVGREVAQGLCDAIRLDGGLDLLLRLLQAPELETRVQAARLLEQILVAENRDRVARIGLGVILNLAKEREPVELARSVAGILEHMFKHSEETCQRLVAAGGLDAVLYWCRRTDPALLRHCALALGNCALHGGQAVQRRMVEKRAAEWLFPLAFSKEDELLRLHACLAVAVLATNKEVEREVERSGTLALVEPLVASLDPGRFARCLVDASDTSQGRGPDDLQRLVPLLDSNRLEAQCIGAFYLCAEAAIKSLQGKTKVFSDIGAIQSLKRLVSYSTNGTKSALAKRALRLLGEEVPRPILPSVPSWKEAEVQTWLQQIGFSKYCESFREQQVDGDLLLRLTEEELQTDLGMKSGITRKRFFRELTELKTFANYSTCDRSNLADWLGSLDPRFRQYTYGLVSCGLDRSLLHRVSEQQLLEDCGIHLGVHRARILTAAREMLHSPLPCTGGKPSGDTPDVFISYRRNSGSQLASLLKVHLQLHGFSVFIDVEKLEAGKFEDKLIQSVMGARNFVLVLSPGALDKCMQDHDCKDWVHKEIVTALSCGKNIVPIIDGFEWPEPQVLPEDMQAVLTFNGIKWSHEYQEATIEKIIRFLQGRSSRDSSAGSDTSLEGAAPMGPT
# Sequence of Mitogen-activated protein kinase 7 (Homo sapiens) (Q13164 whole entry, looked up, the tested form may be a part): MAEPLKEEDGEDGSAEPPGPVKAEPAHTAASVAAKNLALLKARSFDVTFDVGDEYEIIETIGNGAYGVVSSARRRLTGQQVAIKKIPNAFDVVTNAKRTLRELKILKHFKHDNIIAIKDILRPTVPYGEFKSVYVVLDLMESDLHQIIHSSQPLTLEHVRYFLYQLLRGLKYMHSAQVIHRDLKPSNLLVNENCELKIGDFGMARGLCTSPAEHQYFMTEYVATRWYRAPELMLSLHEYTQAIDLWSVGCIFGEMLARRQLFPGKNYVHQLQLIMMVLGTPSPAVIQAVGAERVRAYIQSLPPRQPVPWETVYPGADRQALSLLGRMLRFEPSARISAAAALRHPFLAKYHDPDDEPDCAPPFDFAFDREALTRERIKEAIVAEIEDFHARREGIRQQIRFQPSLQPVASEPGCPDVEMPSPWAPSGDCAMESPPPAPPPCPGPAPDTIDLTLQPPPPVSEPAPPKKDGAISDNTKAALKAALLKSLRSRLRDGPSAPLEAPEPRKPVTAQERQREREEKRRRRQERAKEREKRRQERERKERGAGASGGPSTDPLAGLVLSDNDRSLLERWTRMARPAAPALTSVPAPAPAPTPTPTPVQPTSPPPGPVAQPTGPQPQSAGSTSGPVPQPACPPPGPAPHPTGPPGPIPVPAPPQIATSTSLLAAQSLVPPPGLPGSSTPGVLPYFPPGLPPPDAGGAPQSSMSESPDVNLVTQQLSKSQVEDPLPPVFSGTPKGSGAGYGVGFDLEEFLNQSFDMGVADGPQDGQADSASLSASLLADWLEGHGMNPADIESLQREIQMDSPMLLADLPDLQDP
# Sequence of 6-phosphogluconate dehydrogenase, decarboxylating (Homo sapiens) (P52209 whole entry, looked up): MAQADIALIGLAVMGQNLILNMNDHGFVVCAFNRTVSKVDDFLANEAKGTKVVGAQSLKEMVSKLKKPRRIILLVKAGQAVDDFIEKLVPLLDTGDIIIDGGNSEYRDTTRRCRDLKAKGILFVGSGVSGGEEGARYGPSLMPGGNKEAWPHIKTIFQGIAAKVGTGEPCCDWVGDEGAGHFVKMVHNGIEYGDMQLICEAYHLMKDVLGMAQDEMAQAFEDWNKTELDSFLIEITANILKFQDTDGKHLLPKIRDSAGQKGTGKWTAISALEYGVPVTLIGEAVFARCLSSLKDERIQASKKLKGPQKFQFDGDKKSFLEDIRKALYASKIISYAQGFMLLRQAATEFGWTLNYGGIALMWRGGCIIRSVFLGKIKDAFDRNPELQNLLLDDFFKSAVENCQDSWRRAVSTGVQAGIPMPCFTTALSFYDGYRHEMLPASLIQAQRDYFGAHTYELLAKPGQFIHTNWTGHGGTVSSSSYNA
# Sequence of Calcium-activated potassium channel subunit alpha-1 (Homo sapiens) + Leucine-rich repeat-containing protein 26 (Homo sapiens) (Q2I0M4 whole entry, looked up, one chain of several): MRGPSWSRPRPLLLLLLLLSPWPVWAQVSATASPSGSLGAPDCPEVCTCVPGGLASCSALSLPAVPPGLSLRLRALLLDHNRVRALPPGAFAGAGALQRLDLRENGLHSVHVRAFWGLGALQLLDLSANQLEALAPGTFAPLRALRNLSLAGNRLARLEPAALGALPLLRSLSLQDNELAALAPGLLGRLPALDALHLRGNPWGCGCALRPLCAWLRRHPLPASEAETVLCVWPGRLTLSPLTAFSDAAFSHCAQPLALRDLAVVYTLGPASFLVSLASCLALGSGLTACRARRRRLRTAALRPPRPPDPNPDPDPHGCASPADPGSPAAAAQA
smiles,measurement,setting,value
O=C(O)COCCN1CCN(C(c2ccccc2)c2ccc(Cl)cc2)CC1 (configuration not stated),survival,[1],20 (inactive)
same,inhibition,[2],-12.3% (inactive)
same,inhibition,[3],-1.24% (inactive)
same,fluorescence ratio,[4],1.01 (inactive)
same,red/green cell ratio (normalised),[5],0.83 (inactive)
same,normalised cell number,[5]; [19],1.06
same,normalised cell number,[5]; [20],0.88
same,z-score,[6]; [21],-0.429 (inactive) and 0.214 (inactive)
same,z-score,[6]; [22],0.813 and 0.142
same,remaining NAD,[7],10 nM (inactive)
same,luciferase signal,[8],76 AU (inactive)
same,log fold change Tl+ flux,[9],0.0594 (inactive)
same,log fold change Tl+ flux,[10],0.0743 (active)
same,log fold change Tl+ flux,[11],0.0148 (inactive)
same,log fold change Tl+ flux,[12],0.0304 (inactive)
same,log fold change Tl+ flux,[13],0.109 (inactive)
same,log fold change Tl+ flux,[14],0.056 (inactive)
CN(C)C(=N)N=C(N)N,survival,[1],14 (inactive)
same,inhibition,[15],10.4% (inactive)
same,red/green cell ratio (normalised),[5],0.72 (inactive)
same,normalised cell number,[5]; [19],1.31
same,normalised cell number,[5]; [20],0.95
same,fold change,[16]; [23],0.831 (inactive) and 0.956 (inactive) and 0.958 (inactive)
same,fold change,[16]; [24],1.13 and 2.95 and 0.938
same,cell count,[16]; [25],7440 and 12900 and 10500
same,cell count,[16]; [26],8950 and 13500 and 10900
same,z-score,[6]; [21],-0.356 (inactive) and 0.193 (inactive)
same,z-score,[6]; [22],0.0508 and -0.797
same,remaining NAD,[7],10 nM (inactive)
same,luciferase signal,[8],508 AU (active)
same,z-score,[17],0.78 (inactive)
NCC1O[C@@H](O[C@H]2C(O)C(O[C@@H]3OC(CO)[C@H](O)[C@H](N)C3O)[C@@H](N)C[C@H]2N)C(O)[C@@H](O)[C@H]1O (some centres not stated),inhibition,[15],-2.65% (inactive)
COC(=O)C(O)[C@H]1C(C)(C)[C@@H](OC(C)=O)[C@@H]2CC3=C4CC(=O)O[C@@H](c5ccoc5)[C@]4(C)CCC3[C@@]1(C)C2=O (some centres not stated),inhibition,[15],12.8% (inactive)
OC[C@@H](O)C(O)[C@H](O)CO,inhibition,[15],-0.48% (inactive)
C/C=C(/C)C(=O)O[C@H]1Cc2c(ccc3ccc(=O)oc23)OC1(C)C,inhibition,[15],9.34% (inactive)
CC(C)(C)CC(C)(C)c1ccc(OCCOCC[N+](C)(C)Cc2ccccc2)cc1,survival,[1],0.167 (inactive)
same,inhibition,[15],-3.07% (inactive)
same,fold change,[16]; [23],0.798 (inactive) and 0.823 (inactive) and 0.768 (inactive)
same,fold change,[16]; [24],1.51 and 1.83 and 3.74
same,cell count,[16]; [25],2760 and 5310 and 8060
same,cell count,[16]; [26],3460 and 6450 and 10500
same,z-score,[6]; [21],-0.38 (inactive) and -2.14 (inactive)
same,z-score,[6]; [22],-0.151 and 1.32
same,remaining NAD,[7],13 nM (inactive)
same,luciferase signal,[8],44 AU (inactive)
CN(C)c1nc(N(C)C)nc(N(C)C)n1,viability,"[18]; at 0.000305 µM, OCI-C5x cells, with rucaparib 10 µM, 100% = cells with rucaparib alone",108% (inactive)
same,viability,"[18]; at 0.000305 µM, OCI-C5x cells, without rucaparib",98.3% (active)
same,viability,"[18]; at 0.000305 µM, OCI-P5x cells, with rucaparib 20 µM, 100% = cells with rucaparib alone",95.7% (active)
same,viability,"[18]; at 0.000305 µM, OCI-P5x cells, without rucaparib",87% (active)
same,viability,"[18]; at 0.00122 µM, OCI-C5x cells, with rucaparib 10 µM, 100% = cells with rucaparib alone",112% (inactive)
same,viability,"[18]; at 0.00122 µM, OCI-C5x cells, without rucaparib",100% (inactive)
same,viability,"[18]; at 0.00122 µM, OCI-P5x cells, with rucaparib 20 µM, 100% = cells with rucaparib alone",95.8% (active)
same,viability,"[18]; at 0.00122 µM, OCI-P5x cells, without rucaparib",89% (active)
same,viability,"[18]; at 0.00488 µM, OCI-C5x cells, with rucaparib 10 µM, 100% = cells with rucaparib alone",120% (inactive)
same,viability,"[18]; at 0.00488 µM, OCI-C5x cells, without rucaparib",101% (inactive)
same,viability,"[18]; at 0.00488 µM, OCI-P5x cells, with rucaparib 20 µM, 100% = cells with rucaparib alone",101% (inactive)
same,viability,"[18]; at 0.00488 µM, OCI-P5x cells, without rucaparib",92.4% (active)
same,viability,"[18]; at 0.0195 µM, OCI-C5x cells, with rucaparib 10 µM, 100% = cells with rucaparib alone",113% (inactive)
same,viability,"[18]; at 0.0195 µM, OCI-C5x cells, without rucaparib",100% (inactive)
same,viability,"[18]; at 0.0195 µM, OCI-P5x cells, with rucaparib 20 µM, 100% = cells with rucaparib alone",102% (inactive)
same,viability,"[18]; at 0.0195 µM, OCI-P5x cells, without rucaparib",96.6% (active)
same,viability,"[18]; at 0.0781 µM, OCI-C5x cells, with rucaparib 10 µM, 100% = cells with rucaparib alone",110% (inactive)
same,viability,"[18]; at 0.0781 µM, OCI-C5x cells, without rucaparib",101% (inactive)
same,viability,"[18]; at 0.0781 µM, OCI-P5x cells, with rucaparib 20 µM, 100% = cells with rucaparib alone",103% (inactive)
same,viability,"[18]; at 0.0781 µM, OCI-P5x cells, without rucaparib",106% (inactive)
same,viability,"[18]; at 0.313 µM, OCI-C5x cells, with rucaparib 10 µM, 100% = cells with rucaparib alone",107% (inactive)
same,viability,"[18]; at 0.313 µM, OCI-C5x cells, without rucaparib",108% (inactive)
same,viability,"[18]; at 0.313 µM, OCI-P5x cells, with rucaparib 20 µM, 100% = cells with rucaparib alone",108% (inactive)
same,viability,"[18]; at 0.313 µM, OCI-P5x cells, without rucaparib",99.9% (active)
same,viability,"[18]; at 1.25 µM, OCI-C5x cells, with rucaparib 10 µM, 100% = cells with rucaparib alone",96.8% (active)
same,viability,"[18]; at 1.25 µM, OCI-C5x cells, without rucaparib",67.8% (active)
same,viability,"[18]; at 1.25 µM, OCI-P5x cells, with rucaparib 20 µM, 100% = cells with rucaparib alone",78.5% (active)
same,viability,"[18]; at 1.25 µM, OCI-P5x cells, without rucaparib",28.8% (active)
same,viability,"[18]; at 5 µM, OCI-C5x cells, with rucaparib 10 µM, 100% = cells with rucaparib alone",109% (inactive)
same,viability,"[18]; at 5 µM, OCI-C5x cells, without rucaparib",97.9% (active)
same,viability,"[18]; at 5 µM, OCI-P5x cells, with rucaparib 20 µM, 100% = cells with rucaparib alone",107% (inactive)
same,viability,"[18]; at 5 µM, OCI-P5x cells, without rucaparib",98.6% (active)
